High-throughput results from PubChem BioAssay.
Sampled rows, rich in hits. Any-hit rate of the full collection: about 4%.
TWEAK Fn14 block – inhibitors of TWEAK-Fn14 interaction signaling. TWEAK-stimulated Fn14 reporter cells, luciferase luminescence, 8 h. inhibition, % at 10 µM. hit rate 2% among 360,000. AID 1159606; in the data active = inhibition above about 50%
LMP1 NFkB inh – inhibitors of Epstein-Barr LMP1-induced NF-kappaB reporter; LMP1-induced NF-kappaB luciferase reporter cells, luminescence; inhibition, % at 12.5 µM; hit rate 0.69% among 350,000; in the data active = inhibition above about 41%
TROY NFkB inh – TROY signaling inhibition; Q293 LMP1-TROYcd NF-kB luciferase reporter, 4 h; inhibition, % at 10 µM; hit rate 0.98% among 360,000;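 active = compounds whose plate-normalised and pattern-corrected inhibition of the luciferase reporter signal at the single screening dose is 50% or more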
HIF-2a inh – inhibitors of HIF-2a. 786-0 RCC cells HIF-2a reporter, luciferase luminescence, overnight. inhibition, % at 18.8 µM. hit rate 0.72% among 360,000. AID 624352;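 active = inhibition of the luminescence signal of 40% or more relative to plate controls, in a single-dose primary screen at 18.75 µM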
TRPM1 prom inh – inhibitors of MITF-driven TRPM1 promoter in melanoma cells; SK-MEL-5 TRPM1 promoter luciferase, 24 h; inhibition, % at 12.5 µM; hit rate 0.83% among 330,000;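 active = mean inhibition across replicates of 60% or more, whatever share of single replicates reaches that level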
Peg3 promoter – reduces Peg3 promoter-driven luciferase expression in HeLa | HeLa PEG-Prom luciferase reporter, luminescence, overnight | inhibition, % at 20 µM | hit rate 1.7% among 360,000 | AID 588405;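 active = inhibition of at least 50% at 20 µM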
Large screens that a line does not name were inactive.

c1cc(-c2cnc3cccnn23)c2cccnc2c1	TWEAK Fn14 block 61 (no result: LMP1 NFkB inh, TRPM1 prom inh)
CCOC(=O)N1CCC(Nc2ncnc3c2cnn3-c2ccc(Cl)cc2)CC1	TROY NFkB inh 50
NCCc1nnc(SCc2c(Cl)cccc2Cl)o1	none
CCN(CC)c1ccc(-c2nnc(SCC(=O)Nc3ccccc3C#N)n2-c2ccccc2)cc1	TWEAK Fn14 block 74.9 (no result: TROY NFkB inh)
COc1ccccc1C(=O)NC(=O)COC(=O)c1ccc(C)o1	none
Cc1ccc(NCC(=O)N/N=C\c2ccc([N+](=O)[O-])o2)cc1	TRPM1 prom inh 67.6
O=C(N/N=C/c1ccc([N+](=O)[O-])o1)c1cc2ccccc2o1	TRPM1 prom inh 98.0
NNc1nc(-c2ccccc2Cl)c2cc(Br)ccc2n1	TROY NFkB inh 87
O=C(NC(c1ccc(Cl)cc1)c1ccsc1)C1CCN(Cc2cccc(Cl)c2)CC1 (stereo not given)	none (no result: LMP1 NFkB inh, TRPM1 prom inh)
NC(CCc1ccccc1)c1csc(NC(=O)Nc2ccccc2Oc2ccccc2)n1 (stereo not given)	Peg3 promoter 118.1 (no result: LMP1 NFkB inh, TRPM1 prom inh)
O=C(Cc1ccccc1)Nc1cccc(N2C(=O)C=CC2=O)c1	Peg3 promoter 96
Cc1cc(NC(=O)CSc2nc(C3CCCCC3)nc3ccccc23)no1	none
COc1cc(OC)cc(C(=O)N2CCN(Cc3ccccc3C(F)(F)F)CC2)c1	none
COc1ccc(C(=O)NCCn2cc(SCC(=O)Nc3cc(C)on3)c3ccccc32)cc1OC	none
CC(=O)Nc1ccc(C(=O)Nc2nc(-c3ccccn3)cs2)cc1	none
Cc1ccc(NC(=O)c2cc(-c3ccccc3)n[nH]2)cc1	none
O=C(CCN1C(=O)/C(=C/c2ccc(F)cc2)SC1=S)NCCc1ccc(O)cc1	Peg3 promoter 83.0
CC1(C(=O)Nc2ccc3c(c2)OCCO3)CCN1C(=O)Cc1ccc(-c2ccccc2)cc1 (stereo not given)	TWEAK Fn14 block 73.6 (no result: LMP1 NFkB inh, TRPM1 prom inh)
O=c1[nH]c(SCc2cccc(Cl)c2)nc2[nH]ncc12	none
CC(=O)N(CN1C(=O)CCC1=O)c1ccc(Cl)c(Cl)c1	TWEAK Fn14 block 73.4, TROY NFkB inh 57.6, Peg3 promoter 50.5
CC[C@H](C)Cc1cn([C@@H](CCCN=C(NC(=O)OC(C)(C)C)NC(=O)OC(C)(C)C)C(=O)NCCCCCCCCCCC(=O)N2CCN(C(=O)OC(C)(C)C)CC2)nn1	TWEAK Fn14 block 60, TROY NFkB inh 81, Peg3 promoter 54
Cc1ccnc(NC(=O)/C=C/c2cccs2)c1	TWEAK Fn14 block 53.5
CCN1C(=O)c2cccc3c(S(=O)(=O)N(C(=O)c4cccnc4)c4ccc(OC)cc4)ccc1c23	TWEAK Fn14 block 62.5
Cc1cccc(C)c1NC(=O)CNC(=O)CNC(=O)c1ccc2ccccc2c1	none (no result: TRPM1 prom inh)
CCCc1cc(=O)[nH]c(SCC)n1	none
O=C(c1ccccc1)n1c(=S)nc2ccccn21	TWEAK Fn14 block 82.4, TROY NFkB inh 59.6
CCOC(=O)C1=C(O)/C(=C/c2ccc(-c3ccccc3C(=O)O)o2)SC1=Nc1ccc(C)cc1	TWEAK Fn14 block 58
CCOC(=O)c1c(C)n(-c2ccc(C)cc2)c2ccc(OCC(O)CNCC3CCCO3)cc12 (stereo not given)	TRPM1 prom inh 69, Peg3 promoter 86
CCOC(=O)/C(C#N)=C\c1cccnc1	none
Cc1nc(C)c(C(=O)Nc2ccccc2)s1	none
Cc1cc2nc(-c3ccc(F)cc3)c(CC(C)(C)C)n2c(C)c1Br	none (no result: LMP1 NFkB inh, TRPM1 prom inh)
CCCCCC(=O)NC(=S)Nc1ccc(Br)cc1C	LMP1 NFkB inh 44
COc1ccc(NC(=O)CCC(=O)N2CCC(c3ccccc3)=N2)cc1S(=O)(=O)N1CCCCC1	none
Cc1cccc(S(=O)(=O)c2c(N)n(/N=C/c3ccccc3)c3nc4ccccc4nc23)c1	none
O=C(Nc1cccc(S(=O)(=O)N2CCCCCC2)c1)c1ccc(Cl)nc1	none
COc1ccc(-c2nc(NC(=O)c3cc(C(C)(C)C)nn3C)sc2C)cc1	TWEAK Fn14 block 67.6
CCC(CC)C(=O)N1CCCC(c2nc(-c3cccs3)no2)C1 (stereo not given)	none
CCCn1nc(C(=O)N2CCN(S(=O)(=O)c3ccc(C)c(C)c3)CC2)c2ccccc2c1=O	none
O=C(Oc1c(-c2ccccc2Cl)oc2ccccc2c1=O)c1ccc(Cl)cc1	TWEAK Fn14 block 50
Cc1cccc(NS(=O)(=O)c2ccc(C(=O)N3CCC3)cc2)c1C	none
COc1cc(N=c2c([N+](=O)[O-])nn(-c3ccc4c(c3)OCCO4)n2O)cc(OC)c1	TROY NFkB inh 53.5
C=CC(=O)Nc1ccc(CN2C(=O)N(c3c(Cl)c(OC)cc(OC)c3Cl)Cc3cnc(NCCCCN(CC)CC)nc32)cc1	Peg3 promoter 52
CCCSc1ncnc2[nH]ncc12	none
O=C1NC[C@@H](CCCCN2CCN(Cc3ccccc3)C(=O)C2=O)N(Cc2ccccc2)C1=O	none (no result: LMP1 NFkB inh, TRPM1 prom inh, Peg3 promoter)
COc1ccc(SCCCn2c(=O)c3c(ncn3C)n(C)c2=O)cc1	none
CC(=O)Nc1ccc(S(=O)(=O)O)c(OC(C)=O)c1	none
COc1ccc(C(=O)Sc2ccc(Cl)cc2)cc1OC	TWEAK Fn14 block 57
Cc1ccc(C)c(NC(=O)C(Sc2ncnc3ccccc23)c2ccccc2)c1 (stereo not given)	Peg3 promoter 59
O=S(=O)(Nc1ccc(Br)cc1)c1cccc(NS(=O)(=O)c2cccs2)c1	none
Cc1cc(/C(N)=N/OC(=O)c2cccc(Cl)c2)no1	none
Cc1ccc(-c2cn(-c3ccccc3)c(=S)[nH]2)cc1C	TWEAK Fn14 block 67.9
O=[N+]([O-])c1cccc(C=NNC(=S)NC23CC4CC(CC(C4)C2)C3)c1	TROY NFkB inh 60
CC(=O)N(/N=C1\Sc2ccccc2C1=O)c1ccc(C)cc1C	TWEAK Fn14 block 91
Cc1cc(O)ccc1-c1cccc2nccn12	none (no result: LMP1 NFkB inh, TRPM1 prom inh)
Cc1c(C)c2ccc(OCC(=O)NCCc3c[nH]c4ccccc34)cc2oc1=O	none (no result: LMP1 NFkB inh, TRPM1 prom inh)
Cc1nc(C)c(C(=O)O)s1	TWEAK Fn14 block 95
O=C(O)/C=C/c1ccc2ccccc2n1	LMP1 NFkB inh 76
NC(CCc1ccccc1)c1csc(Nc2nncc3ccccc23)n1 (stereo not given)	Peg3 promoter 90 (no result: LMP1 NFkB inh, TRPM1 prom inh)
O=C(NC1CCCC1)c1ccc(Cl)s1	none
COC(=O)C1CCCCN1C(=O)c1cc(COc2cccc3cnccc23)on1 (stereo not given)	none
O=C(CN(c1cccc(C(F)(F)F)c1)S(=O)(=O)c1ccc(Cl)c([N+](=O)[O-])c1)NCc1ccccc1	none
COc1ccc(-c2nn(-c3ccccc3)cc2C(=O)NC(=S)N2CCOCC2)cc1OC	none
O=C(NCCN1C(=O)S/C(=C\c2ccc(Cl)c(Cl)c2)C1=O)c1ccc2c(c1)C(=O)N(Cc1ccncc1)C2=O	TWEAK Fn14 block 58.1
CCCCNS(=O)(=O)c1ccc2nc(SCC(=O)Nc3sccc3C#N)[nH]c2c1	TROY NFkB inh 70.6
Cc1ccc(-c2csc3ncnc(N4CCc5ccccc5C4)c23)cc1	TWEAK Fn14 block 78.4, TROY NFkB inh 57.6
